Reference: PubChem BioAssay (EPA / NIEHS)
Calls of active or inactive are those of the source. The calls were made as follows: active = hit-call score of the fitted dose curve at least 0.9, where 1 is the maximum; inactive = score below 0.9.

Assays:
[1] = ATG_CRE_CIS: Attagene CIS-FACTORIAL HepG2 Assay for human cAMP Responsive Element (CRE) binding protein 3 (AID 2282926); settings: HepG2 CRE cis-reporter, Attagene multiplexed mRNA; actives raise or lower the signal
Summary of the method: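 Induced reporter mRNA from a CRE cis element, measured in HepG2 among many multiplexed units at 24 h. Detection used RT-PCR plus capillary electrophoresis of fluorescent fragments; DMSO served as negative control.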

[2] = molecular target: CCAAT/enhancer-binding protein beta (Homo sapiens) (UniProt P17676); test: ATG_C_EBP_CIS: Attagene CIS-FACTORIAL HepG2 Assay for human CCAAT/Enhancer Binding Protein (C/EBP) beta (AID 2282927); settings: HepG2 Attagene cis-factorial transcription factor reporter; actives raise or lower the signal
Summary of the method: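 Endogenous C/EBPb-driven reporter transcripts measured in transfected human HepG2 cells at 24 h via RT-PCR and capillary electrophoresis of labelled fragments. Activity fitted in both directions relative to DMSO baseline.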

[3] = ATG_CMV_CIS: Attagene CIS-FACTORIAL HepG2 Assay for human CMV (Internal Marker) (AID 2282928); settings: HepG2 CMV promoter reporter, transcription factor profiling; actives raise or lower the signal;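 also: endpoint acts as a background internal control marker rather than a target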
Summary of the method: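 Readout: fluorescent reporter cDNA fragments separated by capillary electrophoresis after RT-PCR and HpaI cut. Cells: HepG2 carrying transfected cis-promoter reporter constructs, dosed 24 h. Endpoint serves as background internal-marker control, fit bidirectionally versus DMSO.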

[4] = ATG_DR4_LXR_CIS: Attagene CIS-FACTORIAL HepG2 Assay for human Liver X Receptor (LXR), DR4 submotif (AID 2282929); settings: HepG2 Attagene DR4 cis-reporter, mRNA transcription; actives raise or lower the signal
Summary of the method: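 DR4 cis-reporter in HepG2, 24 h exposure. Detection: RT-PCR, 6-FAM labelling, CE fragment analysis. Endpoint fitted bidirectionally, DMSO = baseline.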

[5] = molecular target: Aryl hydrocarbon receptor (Homo sapiens) (UniProt P35869); test: ATG_Ahr_CIS: Attagene CIS-FACTORIAL HepG2 Assay for human Aryl Hydrocarbon Receptor (Ahr) (AID 2282930); settings: HepG2 AhR cis-factorial reporter transcription; actives raise or lower the signal
Summary of the method: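 Reporter mRNA levels, quantified by RT-PCR and fluorescent capillary electrophoresis, reflect endogenous AhR transcriptional activity in HepG2 cells carrying transfected cis-promoter reporter constructs. Readout at 24 h post-dose; gain or loss fitted against DMSO baseline.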

[6] = ATG_AP_1_CIS: Attagene CIS-FACTORIAL HepG2 Assay for human Activator Protein 1 (AP-1) (AID 2282931); settings: HepG2 Attagene cis-factorial AP-1 reporter mRNA; actives raise or lower the signal
Summary of the method: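 Cis-regulated reporter units transiently expressed in HepG2 report endogenous transcription-factor activity. Signal: reporter mRNA at 24 h, via RT-PCR and fluorescent capillary electrophoresis. Endpoint derived by bidirectional fitting, DMSO as negative control.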

[7] = ATG_BRE_CIS: Attagene CIS-FACTORIAL HepG2 Assay for human Bone Morphogenetic Protein (BMP) Response Element (BRE) (AID 2282933); settings: HepG2 BMP response element reporter, Attagene transcription factor profiling; actives raise or lower the signal
Summary of the method: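 Read-out: reporter mRNA induction quantified by RT-PCR and capillary electrophoresis after 24 h chemical exposure of transfected HepG2 cells. Endogenous factor activity on the BMP response element; gain or loss fitted against DMSO baseline.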

[8] = molecular target: Retinoic acid receptor alpha (Homo sapiens) (UniProt P10276); test: ATG_DR5_RAR_CIS: Attagene CIS-FACTORIAL HepG2 Assay for human Retinoic Acid Receptor Alpha (RARE), DR5 submotif (AID 2282934); settings: HepG2 Attagene cis-factorial RARE DR5 reporter, mRNA; actives raise or lower the signal
Summary of the method: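 Reporter transcripts from a DR5-regulated unit, measured via RT-PCR plus capillary electrophoresis, reflect endogenous RAR activity in transiently transfected human HepG2 liver cells. Exposure lasted 24 h; gain or loss of signal scored against DMSO.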

[9] = molecular target: Transcription factor E2F1 (Homo sapiens) (UniProt Q01094); test: ATG_E2F_CIS: Attagene CIS-FACTORIAL HepG2 Assay for human E2F Transcription Factor 1 (AID 2282935); settings: HepG2 Attagene cis-reporter, E2F reporter RNA transcripts; actives raise or lower the signal
Summary of the method: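 Gain or loss of reporter transcript, fitted against DMSO, reflects E2F1-driven transcription. Transiently transfected HepG2 dosed 24 h before RNA isolation. Quantified by fluorescent RT-PCR products separated by capillary electrophoresis.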

[10] = ATG_E_Box_CIS: Attagene CIS-FACTORIAL HepG2 Assay for human Enhancer Box (E-box) (AID 2282936); settings: HepG2 E-box cis-reporter transcription, actives raise or lower the signal
Summary of the method: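 E-box-driven reporter transcripts measured in transiently transfected HepG2 after 24 h exposure: RNA reverse-transcribed, PCR-amplified, fluorescently labelled, digested and resolved by capillary electrophoresis. Gain or loss relative to DMSO.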

[11] = ATG_M_61_CIS: Attagene CIS-FACTORIAL HepG2 Assay for M61 Transcription Factor (Internal Marker) (AID 2282937); settings: HepG2 Attagene CIS-FACTORIAL M61 internal marker reporter; actives raise or lower the signal
Summary of the method: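 Background-control endpoint: HepG2 cells with cis-regulated reporter constructs, 24 h exposure, reporter mRNA detected via fluorescent primer extension and capillary electrophoresis; values from bidirectional fitting with DMSO baseline.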

[12] = ATG_EGR_CIS: Attagene CIS-FACTORIAL HepG2 Assay for human Early Growth Response 1 (EGR1) (AID 2282938); settings: HepG2 Attagene CIS-FACTORIAL EGR reporter mRNA; actives raise or lower the signal
Summary of the method: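 Endpoint derived by bidirectional fitting versus DMSO vehicle. Method: cis-promoter reporter units transfected into HepG2, 24 h dosing, RNA isolation, RT-PCR with 6-FAM primer extension and HpaI digestion, then capillary electrophoresis fluorescence detection.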

[13] = ATG_M_19_CIS: Attagene CIS-FACTORIAL HepG2 Assay for M19 Transcription Factor (Internal Marker) (AID 2282939); settings: HepG2 Attagene CIS-FACTORIAL M19 internal marker reporter; actives raise or lower the signal
Summary of the method: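 Readout: fluorescent reporter-transcript fragments by capillary electrophoresis after RT-PCR. Human HepG2 liver cells carried transfected MRTU constructs reporting endogenous transcription-factor activity; exposure 24 h. Gain or loss of signal fitted relative to DMSO.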

[14] = ATG_Ets_CIS: Attagene CIS-FACTORIAL HepG2 Assay for human Erythroblast Transformation Specific (ETS) (AID 2282941); settings: HepG2 ETS cis-reporter transcription, actives raise or lower the signal
Summary of the method: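 RT-PCR/capillary electrophoresis fluorescence read-out of reporter mRNA; HepG2 transient multi-reporter transfection; 24 h compound exposure; gain or loss of signal fitted bidirectionally relative to DMSO.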

[15] = molecular target: Hepatocyte nuclear factor 3-beta (Homo sapiens) (UniProt Q9Y261); test: ATG_FoxA2_CIS: Attagene CIS-FACTORIAL HepG2 Assay for human Forkhead box A2 (FOXA2) (AID 2282942); settings: HepG2 cis-reporter transcription factor activity, 24 h; actives raise or lower the signal
Summary of the method: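 Measured: reporter mRNA induction or loss in HepG2 transiently carrying multiple cis-regulated reporter units, 24 h after dosing. Quantified by RT-PCR plus capillary electrophoresis, normalised to DMSO.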

[16] = ATG_FoxO_CIS: Attagene CIS-FACTORIAL HepG2 Assay for human Forkhead box O (FoxO) (AID 2282943); settings: HepG2 Attagene cis-reporter, FoxO element, mRNA; actives raise or lower the signal
Summary of the method: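 Endogenous transcription factor activity read from multiplexed cis-promoter reporter transcripts in transiently transfected HepG2, 24 h after dosing. Reporter RNA measured via RT-PCR plus capillary electrophoresis of FAM-labeled products; gain or loss relative to DMSO.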

[17] = ATG_GATA_CIS: Attagene CIS-FACTORIAL HepG2 Assay for human GATA Binding Protein (AID 2282944); settings: HepG2 GATA cis-element reporter, Attagene multiplex mRNA; actives raise or lower the signal
Summary of the method: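 Read-out: fluorescent reporter mRNA fragments resolved by capillary electrophoresis after RT-PCR. Human liver HepG2 cells carried transiently transfected cis-regulated reporter constructs; chemicals incubated 24 h; gain or loss of signal fitted relative to DMSO.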

[18] = ATG_GLI_CIS: Attagene CIS-FACTORIAL HepG2 Assay for human Zinc Finger Protein GLI1 (AID 2282945); settings: HepG2, Attagene cis-factorial reporter mRNA, GLI element; actives raise or lower the signal
Summary of the method: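 Bidirectional curve fits relative to DMSO, using reporter mRNA levels from RT-PCR plus capillary electrophoresis. Cells were HepG2 transiently carrying cis-regulated reporter constructs, harvested 24 h after dosing.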

[19] = ATG_AP_2_CIS: Attagene CIS-FACTORIAL HepG2 Assay for human Activator Protein 2 (AP-2) (AID 2282932); settings: HepG2 AP-2 cis-reporter, Attagene transcription factor profiling; actives raise or lower the signal
Summary of the method: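 Endogenous transcription factor activity is reported through transfected multiplex reporter constructs in HepG2, after 24 h of compound exposure. Transcripts were quantified by RT-PCR and capillary electrophoresis of fluorescent fragments. Bidirectional fit against DMSO.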

Measured: outcome

Retinoic acid receptor alpha (Homo sapiens), sequence (P10276 whole entry, looked up): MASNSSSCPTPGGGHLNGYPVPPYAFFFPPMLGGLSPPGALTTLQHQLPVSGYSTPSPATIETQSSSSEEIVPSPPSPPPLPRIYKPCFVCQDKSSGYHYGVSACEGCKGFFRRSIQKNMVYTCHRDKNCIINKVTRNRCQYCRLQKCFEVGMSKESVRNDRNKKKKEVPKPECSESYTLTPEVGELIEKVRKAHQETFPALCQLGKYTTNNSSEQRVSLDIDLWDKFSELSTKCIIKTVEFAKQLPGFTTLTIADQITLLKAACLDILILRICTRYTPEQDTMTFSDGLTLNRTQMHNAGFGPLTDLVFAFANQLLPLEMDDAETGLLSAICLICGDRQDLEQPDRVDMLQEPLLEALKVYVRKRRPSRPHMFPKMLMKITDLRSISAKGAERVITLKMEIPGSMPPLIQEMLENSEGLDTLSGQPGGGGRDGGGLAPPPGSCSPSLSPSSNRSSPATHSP
CCAAT/enhancer-binding protein beta (Homo sapiens), sequence (P17676 whole entry, looked up, the tested form may be a part): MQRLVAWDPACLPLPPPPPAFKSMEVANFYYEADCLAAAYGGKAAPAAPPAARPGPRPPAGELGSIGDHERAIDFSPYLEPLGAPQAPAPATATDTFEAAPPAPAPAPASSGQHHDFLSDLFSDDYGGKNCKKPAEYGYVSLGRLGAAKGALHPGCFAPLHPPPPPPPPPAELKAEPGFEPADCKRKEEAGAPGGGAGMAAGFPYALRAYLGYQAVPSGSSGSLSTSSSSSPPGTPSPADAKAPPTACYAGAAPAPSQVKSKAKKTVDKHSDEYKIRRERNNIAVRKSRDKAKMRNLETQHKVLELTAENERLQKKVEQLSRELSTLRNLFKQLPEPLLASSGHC
Hepatocyte nuclear factor 3-beta (Homo sapiens), sequence (Q9Y261 whole entry, looked up): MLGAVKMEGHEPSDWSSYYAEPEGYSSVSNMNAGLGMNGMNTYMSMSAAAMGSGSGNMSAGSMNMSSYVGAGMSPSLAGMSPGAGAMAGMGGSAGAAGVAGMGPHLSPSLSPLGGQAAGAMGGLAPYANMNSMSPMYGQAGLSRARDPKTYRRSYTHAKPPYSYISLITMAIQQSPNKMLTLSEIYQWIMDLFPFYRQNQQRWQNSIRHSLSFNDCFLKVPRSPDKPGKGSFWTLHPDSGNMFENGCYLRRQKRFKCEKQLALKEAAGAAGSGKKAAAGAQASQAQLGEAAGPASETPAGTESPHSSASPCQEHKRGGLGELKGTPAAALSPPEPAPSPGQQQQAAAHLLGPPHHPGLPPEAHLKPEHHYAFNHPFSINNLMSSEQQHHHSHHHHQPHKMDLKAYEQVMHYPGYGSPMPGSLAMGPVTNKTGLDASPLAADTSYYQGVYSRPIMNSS
Aryl hydrocarbon receptor (Homo sapiens), sequence (P35869 whole entry, looked up): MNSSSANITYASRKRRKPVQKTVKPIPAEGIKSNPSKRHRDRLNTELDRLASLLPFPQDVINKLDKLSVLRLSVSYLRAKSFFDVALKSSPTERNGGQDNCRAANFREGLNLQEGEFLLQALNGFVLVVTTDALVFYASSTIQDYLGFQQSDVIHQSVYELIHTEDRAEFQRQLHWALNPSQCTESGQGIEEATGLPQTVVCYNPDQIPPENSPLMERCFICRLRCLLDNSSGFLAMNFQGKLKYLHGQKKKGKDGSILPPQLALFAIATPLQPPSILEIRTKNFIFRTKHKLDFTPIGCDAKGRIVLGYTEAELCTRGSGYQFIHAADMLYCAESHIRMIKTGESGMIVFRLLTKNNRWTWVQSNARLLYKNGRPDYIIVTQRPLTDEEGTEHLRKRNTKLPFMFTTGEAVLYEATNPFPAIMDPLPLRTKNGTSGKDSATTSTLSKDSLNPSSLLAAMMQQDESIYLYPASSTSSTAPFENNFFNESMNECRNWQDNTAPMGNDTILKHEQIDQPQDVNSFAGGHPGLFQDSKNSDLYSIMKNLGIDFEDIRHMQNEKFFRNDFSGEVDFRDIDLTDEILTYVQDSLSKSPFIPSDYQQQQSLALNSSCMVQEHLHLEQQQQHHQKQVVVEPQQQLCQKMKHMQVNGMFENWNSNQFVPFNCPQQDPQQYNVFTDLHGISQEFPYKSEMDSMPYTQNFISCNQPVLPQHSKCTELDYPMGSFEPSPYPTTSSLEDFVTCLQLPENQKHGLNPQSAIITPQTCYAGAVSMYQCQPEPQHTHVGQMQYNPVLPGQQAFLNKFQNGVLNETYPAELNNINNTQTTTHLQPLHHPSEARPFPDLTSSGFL
Transcription factor E2F1 (Homo sapiens), sequence (Q01094 whole entry, looked up): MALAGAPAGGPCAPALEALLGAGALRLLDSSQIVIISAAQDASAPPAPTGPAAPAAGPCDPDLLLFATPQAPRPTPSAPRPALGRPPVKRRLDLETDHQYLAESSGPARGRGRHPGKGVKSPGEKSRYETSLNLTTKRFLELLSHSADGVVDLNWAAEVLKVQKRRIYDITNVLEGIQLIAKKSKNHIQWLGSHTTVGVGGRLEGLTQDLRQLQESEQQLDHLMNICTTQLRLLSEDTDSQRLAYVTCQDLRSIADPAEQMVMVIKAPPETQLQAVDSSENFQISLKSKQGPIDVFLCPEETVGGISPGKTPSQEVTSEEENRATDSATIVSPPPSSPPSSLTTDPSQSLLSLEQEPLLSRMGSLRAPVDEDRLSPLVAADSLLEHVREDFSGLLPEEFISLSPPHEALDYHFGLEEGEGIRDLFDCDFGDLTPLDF

C1CCOC1
not listed: [19]
inactive: all other assays above

CCCCCCC(C)(C)S
not listed: [6]
inactive: all other assays above

CCCCSCCCC
not listed: [6]
inactive: all other assays above

Cc1c(Cl)cccc1[N+](=O)[O-]
not listed: [10] | [19]
inactive: all other assays above
